# PubChem BioAssay AID485276 (Southern Research Specialized Biocontainment Screening …, 2010)
# Results with a measured potency or affinity are listed apart. Activity calls are given as the source filed them. The rule behind the calls is not given here.
# Test: antiviral efficacy against SV40, host toxicity – BSC cells, set 3, confirmation (AID 485276)
# Conditions: series mostly up to 200 µM
smiles,measurement,value
Oc1ccc(Cc2ccc(O)cc2)cc1,outcome,inactive
